Measurements from PubChem BioAssay AID1159580 (chemical genetic matrix, 2015).
Screen size: about 5,500 compounds; about 2,000 (36%) were called active. About 18% were inconclusive and are not listed. Cut-off read from the data, not from the text of the source: active = normalized growth mostly below about 0.91 (no sharp cut-off); inconclusive = no clear call, values can overlap the other calls; inactive = mostly above about 0.92. This is one part of the list.

Assay: chemical genetic growth profiling, strain panel (AID 1159580);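 note: tested at 20 µM; growth read once vehicle control cultures reached saturation at 30 °C; 1 = growth at the plate median or of vehicle wells; lower values mean less growth of the strain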
Settings: growth OD

Measured: normalized growth

CC[C@H]1OC(=O)[C@H](C)[C@@H](O[C@H]2C[C@@](C)(OC)[C@@H](O)[C@H](C)O2)[C@H](C)[C@@H](O[C@@H]2O[C@H](C)C[C@H](N(C)C)[C@H]2O)[C@](C)(O)C[C@@H](C)[C@@H]2N[C@@H](COCCOC)O[C@H]([C@H]2C)[C@]1(C)O
inactive: S. cerevisiae deletion strains, locus YJR075W, strain HOC1, active compounds read low 1.05 | S. cerevisiae deletion strains, locus YKL009W, strain mrt4, active compounds read low 1.03 | S. cerevisiae deletion strains, locus YKL068W, active compounds read low 1 | S. cerevisiae deletion strains, locus YKL085W, strain MDH1 (second series), active compounds read low 0.976 | S. cerevisiae deletion strains, locus YKL085W, strain MDH1, active compounds read low 0.976 | S. cerevisiae deletion strains, locus YKL160W, strain elf1, active compounds read low 1 | S. cerevisiae deletion strains, locus YKR001C, strain vps1, active compounds read low 1.01 | S. cerevisiae deletion strains, locus YKR026C, strain gcn3, active compounds read low 0.987 | S. cerevisiae deletion strains, locus YKR091W, strain srl3, active compounds read low 0.997 | S. cerevisiae deletion strains, locus YLL001W, strain dnm1, active compounds read low 0.991 | S. cerevisiae deletion strains, locus YLL026W, active compounds read low 0.984 | S. cerevisiae deletion strains, locus YLL041C, strain sdh2, active compounds read low 0.986 | S. cerevisiae deletion strains, locus YLR027C, strain aat2, active compounds read low 0.991 | S. cerevisiae deletion strains, locus YLR039C, strain RIC1, active compounds read low 0.982 | S. cerevisiae deletion strains, locus YLR058C, strain SHM2, active compounds read low 1.02 | S. cerevisiae deletion strains, locus YLR102C, strain apc9, active compounds read low 1.01 | S. cerevisiae deletion strains, locus YLR113W, strain HOG1, active compounds read low 1.04 | S. cerevisiae deletion strains, locus YLR221C, strain rsa3, active compounds read low 0.993 | S. cerevisiae deletion strains, locus YLR258W, strain gsy2, active compounds read low 1 | S. cerevisiae deletion strains, locus YLR262C, strain YPT6 (second series), active compounds read low 0.985 | S. cerevisiae deletion strains, locus YLR262C, strain YPT6, active compounds read low 1.01 | S. cerevisiae deletion strains, locus YLR268W, strain sec22, active compounds read low 0.999 | S. cerevisiae deletion strains, locus YLR320W, strain mms22, active compounds read low 0.991 | S. cerevisiae deletion strains, locus YLR330W, strain CHS5, active compounds read low 1.01 | S. cerevisiae deletion strains, locus YLR342W, strain FKS1 (second series), active compounds read low 1.02 | S. cerevisiae deletion strains, locus YLR342W, strain FKS1, active compounds read low 0.992 | S. cerevisiae deletion strains, locus YLR357W, strain rsc2, active compounds read low 0.958 | S. cerevisiae deletion strains, locus YLR370C, strain arc18, active compounds read low 0.989 | S. cerevisiae deletion strains, locus YLR371W, strain rom2, active compounds read low 1 | S. cerevisiae deletion strains, locus YLR384C, strain iki3, active compounds read low 0.993 | S. cerevisiae deletion strains, locus YLR418C, strain cdc73, active compounds read low 0.996 | S. cerevisiae deletion strains, locus YML016C, strain PPZ1, active compounds read low 1.01 | S. cerevisiae deletion strains, locus YML032C, strain rad52, active compounds read low 0.999 | S. cerevisiae deletion strains, locus YML120C, strain ndi1, active compounds read low 0.997 | S. cerevisiae deletion strains, locus YML124C, strain tub3, active compounds read low 1 | S. cerevisiae deletion strains, locus YMR058W, strain fet3, active compounds read low 0.997 | S. cerevisiae deletion strains, locus YMR078C, strain ctf18, active compounds read low 1.01 | S. cerevisiae deletion strains, locus YMR125W, strain sto1, active compounds read low 0.992 | S. cerevisiae deletion strains, locus YMR129W, active compounds read low 1 | S. cerevisiae deletion strains, locus YMR205C, strain PFK2, active compounds read low 0.969 | S. cerevisiae deletion strains, locus YMR223W, strain ubp8, active compounds read low 1.02 | S. cerevisiae deletion strains, locus YMR231W, strain pep5, active compounds read low 0.993 | S. cerevisiae deletion strains, locus YMR263W, strain SAP30, active compounds read low 1.03 | S. cerevisiae deletion strains, locus YMR307W, strain GAS1, active compounds read low 0.919 | S. cerevisiae deletion strains, locus YNL067W, strain RPL9B, active compounds read low 1.04 | S. cerevisiae deletion strains, locus YNL071W, strain lat1, active compounds read low 0.999 | S. cerevisiae deletion strains, locus YNL128W, strain TEP1, active compounds read low 1.02 | S. cerevisiae deletion strains, locus YNL183C, strain NPR1, active compounds read low 0.96 | S. cerevisiae deletion strains, locus YNL209W, strain ssb2, active compounds read low 0.988 | S. cerevisiae deletion strains, locus YNL233W, strain BNI4, active compounds read low 1.03 | S. cerevisiae deletion strains, locus YNL248C, strain rpa49, active compounds read low 0.975 | S. cerevisiae deletion strains, locus YNL250W, strain rad50, active compounds read low 1.01 | S. cerevisiae deletion strains, locus YNL271C, strain bni1, active compounds read low 1.01 | S. cerevisiae deletion strains, locus YNL298W, strain CLA4, active compounds read low 1 | S. cerevisiae deletion strains, locus YNL307C, strain MCK1, active compounds read low 1 | S. cerevisiae deletion strains, locus YNL322C, strain KRE1 (second series), active compounds read low 0.995 | S. cerevisiae deletion strains, locus YNR049C, strain mso1, active compounds read low 0.989 | S. cerevisiae deletion strains, locus YNR052C, strain pop2, active compounds read low 1.01 | S. cerevisiae deletion strains, locus YOL006C, strain TOP1, active compounds read low 1.09 | S. cerevisiae deletion strains, locus YOL012C, strain htz1 1.56 | S. cerevisiae deletion strains, locus YOL147C, strain pex11, active compounds read low 1 | S. cerevisiae deletion strains, locus YOR001W, strain rrp6, active compounds read low 0.986 | S. cerevisiae deletion strains, locus YOR061W, strain CKA2, active compounds read low 1.02 | S. cerevisiae deletion strains, locus YOR069W, strain VPS5, active compounds read low 1.01 | S. cerevisiae deletion strains, locus YOR070C, strain gyp1, active compounds read low 0.999 | S. cerevisiae deletion strains, locus YOR080W, strain dia2, active compounds read low 0.995 | S. cerevisiae deletion strains, locus YOR083W, strain WHI5, active compounds read low 0.996 | S. cerevisiae deletion strains, locus YOR106W, strain vam3, active compounds read low 0.999 | S. cerevisiae deletion strains, locus YOR136W, strain idh2, active compounds read low 1 | S. cerevisiae deletion strains, locus YOR144C, strain elg1, active compounds read low 1.01 | S. cerevisiae deletion strains, locus YOR184W, strain ser1, active compounds read low 1 | S. cerevisiae deletion strains, locus YOR231W, strain MKK1, active compounds read low 1.02 | S. cerevisiae deletion strains, locus YOR265W, strain rbl2, active compounds read low 0.996 | S. cerevisiae deletion strains, locus YOR270C, strain vph1, active compounds read low 0.978 | S. cerevisiae deletion strains, locus YOR290C, strain snf2, active compounds read low 0.981 | S. cerevisiae deletion strains, locus YOR316C, strain cot1, active compounds read low 1.01 | S. cerevisiae deletion strains, locus YPL051W, strain arl3, active compounds read low 1.01 | S. cerevisiae deletion strains, locus YPL078C, strain atp4, active compounds read low 0.995 | S. cerevisiae deletion strains, locus YPL106C, strain sse1, active compounds read low 0.978 | S. cerevisiae deletion strains, locus YPL240C, strain hsp82, active compounds read low 0.989 | S. cerevisiae deletion strains, locus YPL256C, strain CLN2, active compounds read low 1.01 | S. cerevisiae deletion strains, locus YPR119W, strain clb2, active compounds read low 1.01 | S. cerevisiae deletion strains, locus YPR141C, strain kar3, active compounds read low 1.01 | S. cerevisiae deletion strains, locus YPR163C, strain tif3, active compounds read low 1.02 | S. cerevisiae deletion strains, locus YPR167C, strain met16, active compounds read low 0.996 | S. cerevisiae deletion strains, strain wtn01, active compounds read low 1 | S. cerevisiae strains, strain wild type, active compounds read low 1.02
